Screens deposited in PubChem by National Center for Advancing Translational Sciences (NCATS).
RORg inh: qHTS for inhibitors of ROR gamma transcriptional activity. AID 2551, 2010. Nuclear receptor ROR-gamma (Mus musculus), P51450. 5.4% of 310,000 active. Drosophila S2 Gal4-RORgamma UAS-luciferase reporter, 20 h. Potency, µM (top dose mostly 53.6 µM), inactives show at the highest dose activity change, negative = inhibition, hits mostly inhibitors; also: potency is read from the fitted curve at half-maximal effect; nearly all actives have a fitted effect of over 60% in size
Target sequence (P51450 whole entry, looked up, the tested form may be a part): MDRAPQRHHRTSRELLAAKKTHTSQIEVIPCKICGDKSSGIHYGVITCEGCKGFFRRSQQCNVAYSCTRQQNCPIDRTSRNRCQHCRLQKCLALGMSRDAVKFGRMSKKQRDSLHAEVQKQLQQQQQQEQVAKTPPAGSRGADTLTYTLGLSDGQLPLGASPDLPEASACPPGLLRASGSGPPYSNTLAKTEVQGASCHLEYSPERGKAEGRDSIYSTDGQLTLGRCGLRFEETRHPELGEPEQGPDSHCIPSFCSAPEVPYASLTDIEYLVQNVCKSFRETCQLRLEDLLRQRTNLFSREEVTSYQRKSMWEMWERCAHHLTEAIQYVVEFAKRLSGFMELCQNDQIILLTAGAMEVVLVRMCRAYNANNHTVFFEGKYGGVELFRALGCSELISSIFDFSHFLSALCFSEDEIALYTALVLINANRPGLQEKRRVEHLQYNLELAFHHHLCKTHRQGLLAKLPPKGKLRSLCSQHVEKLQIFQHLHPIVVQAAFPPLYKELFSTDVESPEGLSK
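In this cell-based reporter format, copper sulfate (700 uM final) drives Gal4–ROR gamma fusion expression from a metallothionein promoter in Drosophila Schneider cells; compounds preincubated 1 hr, reporter read after 20 hr at ambient temperature.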
Gal4-VP16 FLuc: VP16 counterscreen qHTS for inhibitors of ROR gamma transcriptional activity; Drosophila S2 Gal4-VP16 UAS-luciferase, luminescence, 20 h; Potency, µM (doses to about 53.6 µM), for the others: top-dose activity, negative = inhibition, hits mostly inhibitors; 3.5% of 310,000 active;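 also: Gal4-VP16 expression switched on by copper sulfate through the metallothionein promoter; potency is read from the fitted curve at half-maximal effect; nearly all actives have a fitted effect of over 50% in size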
TDP1 cell CPT: qHTS for Inhibitors of human tyrosyl-DNA phosphodiesterase 1 (TDP1): qHTS in cells in presence of CPT; AID 686979, 2013; Potency, µM (titrated, usually from 46.2 µM), inactives show at the top dose activity change, negative = growth inhibition, actives largely listed as inhibitors; chicken DT40 Tdp1-/-;hTDP1 cells + 20 nM CPT, ATP luminescence, 48 h; 12% of 420,000 active; also: potency is read from the fitted curve at half-maximal effect; nearly all actives have a fitted effect of over 55% in size
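Cell growth measured by CellTiter-Glo luminescence after a minimum 48 h, 37 C compound exposure with 20 nM CPT in Tdp1-knockout DT40 cells stably expressing hTDP1, seeded 400/well; qHTS titration format.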
ELG1 DNA repair: qHTS screen for small molecules that inhibit ELG1-dependent DNA repair in human embryonic kidney (HEK293T) cells expressing luciferase-tagged ELG1 | HEK293T ELG1-luciferase reporter, luminescence, 16 h; DNA damage induced by 5-fluorouridine | Potency, µM (series often up to 46.1 µM), without a hit: top-dose activity change, negative = inhibition, most hits filed as inhibitors | 2.3% of 330,000 active; also: potency is read from the fitted curve at half-maximal effect; nearly all actives have a fitted effect of over 55% in size
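5-Fluorouridine DNA damage + compound/DMSO, 2,000 cells/well, 16 h, 37 °C/5% CO2. ONE-Glo, 30 min RT, luminescence. Readout = decrease in reporter signal.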
DT40 TDP1 no CPT: qHTS for Inhibitors of human tyrosyl-DNA phosphodiesterase 1 (TDP1): qHTS in cells in absence of CPT. DT40 Tdp1-/- hTDP1 cells, no CPT, ATP luminescence, 48 h. Potency, µM (doses to about 46.2 µM), for inactives: at the top dose activity change, negative = growth inhibition, actives largely listed as inhibitors. 15% of 420,000 active. AID 686978, 2013; also: potency is read from the fitted curve at half-maximal effect; nearly all actives have a fitted effect of over 55% in size
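No-CPT arm: Tdp1-/-;hTDP1 DT40 cells (400/well) plus compounds, incubated ≥48 hr at 37 °C. Readout CellTiter-Glo luminescence.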
IL1B secr inh: qHTS for Inhibitors of Inflammasome Signaling: IL-1-beta AlphaLISA Primary Screen | 4.7% of 360,000 active | AID 743279, 2014 | activity change, % at 57.5 µM | THP-1 LPS/ATP IL-1B secretion, AlphaLISA, 16 h; stronger effect = lower value; in the data active = activity change below about -50%; inconclusive = mostly about -30% to -49%
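THP-1 cells pretreated 1 hr with compounds (up to 57.5 uM final), then stimulated with LPS (250 ng/mL final) plus ATP (1.25 mM final); secreted IL-1B measured by AlphaLISA after 16 hr, decreased signal indicating inhibition.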
Numbers without * were called inactive; u = inconclusive; x = no result given; [ ] = remark or other dose. This is a sample that favours compounds with a hit; in the whole collection about 21% have one here. Unless noted, calls follow the shape of the dose curve; as a rule, active = well fitted curve in the direction sought with a large enough effect; inconclusive = small, poorly fitted or top-dose-only effect, or another doubt; inactive = no such curve, though single readings can be large; an effect the other way counts as inactive or inconclusive. % is scaled to controls: 0 for no effect and ±100 for the full control effect.

SMILES	RORg inh	Gal4-VP16 FLuc	TDP1 cell CPT	ELG1 DNA repair	DT40 TDP1 no CPT	IL1B secr inh
COC(=O)c1c(-c2cccs2)csc1NC(=O)c1cc(OC)c(OC)c(OC)c1	x	x	9.2µM*	x	5.8µM*	x
Cn1cc(CN2CCN(Cc3ccccc3)CC2)c(-c2cccc(Cl)c2)n1	4.7%	-14.8%	u	6.7%	u	-10.4
COc1ccc(C)cc1Nc1n[n+](-c2ccccc2)c(-c2ccc(NC(C)=O)cc2)s1	-4.2%	-4.7%	u	-2.8%	-26.9%	-12.0
CCN(CC)c1ccc(NC(=O)c2cccc(F)c2)c(C)c1	15.7%	12.2%	4.61µM*	3.8%	3.26µM*	-6.4
CCOC(=O)c1cccc(NC(=O)CSc2nc3cc4ccccc4cc3[nH]2)c1	x	x	u	x	23.1µM*	x
CCOc1cc(-c2ccc(OC(=O)c3ccc(C)cc3)c(OC)c2)cc(=O)c2c(C)oc(C)c12	x	x	5.8µM*	x	5.17µM*	x
CN(C)c1ccc(/C=C(\C#N)c2nc(-c3ccc(Cl)c(Cl)c3)cs2)cc1	x	x	-17.4%	x	-11.8%	x
CCc1c(C)sc(NC(=O)c2ccoc2C)c1C(N)=O	11.2%	-22.0%	u	26.7%	u	-56.2*
O=c1[nH]c(CN2CCN(S(=O)(=O)c3cccs3)CC2)nc2c(Br)cc(Br)cc12	21.2%	5.8%	0.1%	19.0%	-0.2%	-19.7
C=CCNc1nc2cc(-c3ccccc3OC)sc2c(=O)n1C	x	x	u	x	u	13.0
Cc1cc(N2CCN(c3cccc(C)c3C)CC2)n2nc(C)c(-c3ccc(Cl)cc3)c2n1	x	x	-9.3%	x	0.5%	x
Cc1csc(NC(=O)c2cc3c(s2)CCC3)n1	2µM*	8.91µM*	-8.5%	u	u	-3.0
CCCOC(=O)/C(=C\c1ccc([N+](=O)[O-])o1)NC(=O)c1ccccc1	-30.5%	0.1%	16.4µM*	-1.1%	20.6µM*	9.8
Cc1ccc2c(c1)N(CC(=O)NCCCN1CCOCC1)C(=O)C(C(C)C)O2 (stereo not given)	x	x	-9.8%	11.5%	-5.3%	-1.6
C[C@@H]1CN([C@@H](C)CO)C(=O)c2cc(NC(=O)c3ccccc3)ccc2O[C@@H](C)CCCCO[C@@H]1CN(C)Cc1ccc(C(F)(F)F)cc1	x	x	9.2µM*	x	7.31µM*	u
COc1ccc(C)cc1C1=Nc2ccccc2C1(C)C	12.6µM*	u	-5.5%	-1.4%	-13.7%	0.0
CCOc1ccc(NS(=O)(=O)c2ccc(C(=O)NCCCN3CCCC3=O)cc2)cc1	u	-5.4%	u	-7.8%	18.4µM*	2.2
O=C(NCC1CCCO1)c1cc2c([nH]c3ccccc32)c(-c2cccc(Cl)c2)n1 (stereo not given)	u	-12.7%	4.11µM*	u	2.31µM*	-65.4*
CCOC(=O)[C@]12CCCC=C1N(Cc1ccc(Cl)cc1Cl)C(=O)[C@H](CC(=O)NCc1ccccc1)C2	x	x	u	x	u	0.0
COc1ccc2sc(-c3ccc(S(C)(=O)=O)cc3)c(C(=O)NCCCN3CCCC3=O)c2c1	x	x	u	16.4µM*	u	-7.6
COC(=O)CSc1nc2ccc(NC(C)=O)cc2s1	-7.6%	-0.4%	-7.3%	5.6%	0.5%	-52.7*
CN(Cc1nc2ccccc2c(=O)[nH]1)c1ccccc1	38.8%	-5.5%	u	1.3%	-12.2%	20.3
N#Cc1cccc(NC(=O)N2CCCC3(CCN(C(=O)c4ccco4)CC3)C2)c1	-3.1%	17.0%	-6.5%	x	-2.8%	x
O=C(NNC(=O)c1ccc2ccccc2c1O)c1ccccc1Cl	u	1.8%	u	18.5%	13µM*	7.3
COc1ccc(C2NN=C(c3ccc(C)cc3)S2)cc1OC (stereo not given)	2µM*	u	-13.6%	u	-28.1%	8.8
SMILES	RORg inh	Gal4-VP16 FLuc	TDP1 cell CPT	ELG1 DNA repair	DT40 TDP1 no CPT	IL1B secr inh
COC(=O)C1CCN(C(=O)c2cc(-c3ccco3)nc3ccccc23)CC1	x	x	-25.3%	-11.4%	u	21.9
O=[N+]([O-])c1ccc(Cl)cc1C=NNc1ccccn1	x	x	-5.4%	x	-10.3%	20.6
Cn1c2ccccc2c2c(C(=O)N3CCN(c4ccccn4)CC3)cn(C3CCCC3)c(=O)c21	-10.7%	-19.0%	u	u	14.6µM*	-58.6*
CCOC(=O)c1c(C)[nH]c(C(=O)OCc2nc3ccsc3c(=O)[nH]2)c1C	x	x	u	x	u	8.5
COc1c(C)cc(C(O)c2ncc(-c3ccccc3C)[nH]2)cc1C (stereo not given)	x	x	u	x	u	-4.1
Cc1cc2ccccc2c[n+]1C	x	x	0.7%	x	-14.3%	x
COc1ccc(-c2cc(C(=O)Oc3cccc(C)c3)c3ccccc3n2)cc1	x	x	-14.4%	x	u	x
O=C(Nc1ncccc1O)c1ccc(Oc2ccccc2)cc1	u	14.1µM*	u	u	u	15.8
C[C@@H]1CN([C@@H](C)CO)S(=O)(=O)c2ccc(Br)cc2O[C@@H]1CN(C)S(=O)(=O)c1cn(C)cn1	x	x	17.5%	x	-20.4%	4.4
CC(Sc1nnc(N)s1)C(=O)Nc1ccc2c(c1)OCO2 (stereo not given)	x	x	-20.4%	3.9%	-18.3%	13.0
CN1CCN(C(=O)c2cc3c(c(-c4cccc(-c5cc6ccccc6o5)c4)n2)[C@@H](CCO)N(S(=O)C(C)(C)C)C3)CC1 (stereo not given in full)	x	x	u	x	u	-21.0
CCCN(CCC)C(=O)c1ccc2c(c1)N(CC)C(=O)c1ccccc1S2(=O)=O	20.9%	5.0%	u	-3.8%	u	-6.7
COc1ccccc1OCCn1cc(/C=N/NC(=O)c2ccncc2)c2ccccc21	6.31µM*	u	-28.0%	-26.9%	18.4µM*	-6.6
Cc1cc2ccccn2c1C(=O)c1ccc(Cl)cc1	u	15.8µM*	-28.1%	u	-24.2%	-25.3
CN1/C(=C/C=N/n2cnnc2)C(C)(C)c2ccccc21	22.8%	17.8µM*	18.4µM*	-3.7%	23.1µM*	25.5
CCCN(CC(=O)Nc1ccccc1C)C(=O)CCN1C(=O)c2cccc([N+](=O)[O-])c2C1=O	x	x	6.4%	0.1%	-18.8%	-51.4*
O=C(CCc1nc(-c2ccccc2F)no1)Nc1ccc(Oc2ccccc2)cc1	u	0.0%	23.1µM*	u	10.3µM*	19.6
